Several values for one entry are separate records, joined by “and”; a condition that tells them apart may be missing. Equal entries are not always repeated. Inconclusive results are not listed. A call without a number means that no potency is given here. Activity calls are given as the source filed them. Calls come from the whole dose curve; as a rule, active = well fitted inhibition curve with a large enough effect; inconclusive = small, poorly fitted or top-dose-only effect; inactive = no such curve, though single readings can be large or run the other way. Where a SMILES comes first, the peptide text is derived from it.
Potency is the fitted concentration of half-maximal effect.

The nature of this test: Primary qHTS for inhibitors of nuclear receptor binding SET domain protein 2 (NSD2) in an RCH-ACV wild type WT cells (2C) (AID 1645877). Note: nearly all actives have a fitted effect of over 70% in size. Conditions: RCH-ACV (leukaemia line) NSD2 WT (2C) viability, CellTiter-Glo, 72 h; series mostly up to 44.9 µM. (Quantitative high-throughput screening tests each substance at several concentrations.)
Consider `CCN(CC)C(=O)C1CN2CCc3cc(OC)c(OC)cc3C2CC1OC(C)=O` (stereo not drawn), for which the Potency result is “inactive”. Consider `O=C(O)C1CCC1`, for which the Potency entry is “inactive”. `CCC(C(=O)OCCN1CCOC(c2ccccc2)C1C)c1ccccc1` (stereo not drawn): the Potency entry is “inactive”. For the molecule `CSc1ccc(/C=C2/C(C)=C(CC(=O)O)c3cc(F)ccc32)cc1`, the Potency result is “inactive”.

As to `CCOC(=O)N1CCC(Nc2ccc(Cl)cc2N)CC1`, the Potency is 11.9 µM (active). In the case of `NS(=O)(=O)c1ccc(N2CCCCS2(=O)=O)cc1`, the Potency result was “inactive”. Regarding `Cn1c(=O)c2c(ncn2CC(=O)O)n(C)c1=O`, the Potency result is “inactive”. The value for `O=C1c2ccccc2CCc2ccccc21` was “inactive”.

As to `OCc1cccnc1`, the Potency result is “inactive”. Take `Cc1cc(=O)oc2cc(O[C@@H]3SC[C@@H](O)[C@H](O)[C@H]3O)ccc12`: the Potency entry was “inactive”.

Take `CC(C)(Oc1ccc(Cl)cc1)C(=O)OCCCOC(=O)C(C)(C)Oc1ccc(Cl)cc1`: the Potency entry was “inactive”. Consider `O=c1[nH]c(=O)n([C@H]2O[C@H](CO)[C@@H](O)[C@@H]2O)cc1/C=C\Br`, for which the Potency entry was “inactive”.

On to `COc1cc(NS(=O)(=O)c2ccc(N)cc2)nc(C)n1`, for which the Potency entry is “inactive”. Consider `CN(C)CCN1CCN(c2cccc(Cl)c2)C1=O`, for which the Potency entry was “inactive”. Regarding `CC(=O)N(c1onc(C)c1C)S(=O)(=O)c1ccc(N)cc1`, the Potency result was “inactive”. `CCOc1ccccc1OCC1CNCCO1` (stereo not drawn): the Potency entry was “inactive”. As for `O=C(Oc1ccccc1)c1cccc(C(=O)Oc2ccccc2)c1`, the entry is “inactive”; as for `O=C1CC2(CCCC2)CC(=O)N1`, “inactive”; as for `CCOC(=O)c1cc(=O)c2c(OCC(COc3cccc4oc(C(=O)OCC)cc(=O)c34)OC(=O)[C@@H](N)CCCCN)cccc2o1`, “inactive”.

On to `CC(=O)N[C@@H](CO)C(=O)N[C@@H](CC(=O)O)C(=O)N[C@@H](CCCCN)C(=O)N1CCC[C@H]1C(=O)O` (Ac-SDKP-OH), for which the Potency result is “inactive”. As for `OC1(c2ccc(Cl)cc2)CCNCC1`, the entry is “inactive”; as for `CCC1=C[C@@H]2CN(C1)Cc1c([nH]c3ccccc13)[C@@](C(=O)OC)(c1cc3c(cc1OC)N(C)[C@H]1[C@@](O)(C(=O)OC)[C@H](OC(C)=O)[C@]4(CC)C=CCN5CC[C@]31[C@@H]54)C2`, 2.1 nM (active) and 162 nM (active); as for `O=C(NN1CCCC1)NS(=O)(=O)c1ccc(Cl)cc1`, “inactive”.

The values are drawn from PubChem BioAssay (NCATS).
